# Source: PubChem (National Center for Advancing Translational Sciences (NCATS))
# The list is not random: actives were taken first. Their share in the collection is about 8.1%.
# Sfp PPTase inh = inhibitors of Bacillus subtilis Sfp phosphopantetheinyl transferase. Q9F4F7. Biochemical Sfp PPTase activity, qHTS. Potency, µM, for inactives: largest response in the series, negative = inhibition, most hits filed as inhibitors. 3.5% of 310,000 active;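 further: the enzyme is Sfp with the accession as filed and its product quenches rhodamine fluorescence; 0% = enzyme reaction without inhibitor and -100% = no enzyme wells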
#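 Fluorescence-quenching assay with 15 nM Sfp, 5 uM rhodamine-CoA and 12.5 uM BHQ-2-labelled ybbR peptide in pH 7.6 Hepes/MgCl2 buffer. Enzyme was pre-incubated with compound for 15 min at room temperature. Rate was taken from the 30-min fluorescence change (525/598 nm).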
# PINK1 expr mod = modulators of PINK1 expression; PINK1 immunofluorescence, high-content cytometry, 24 h; Potency, µM (series often up to 76.6 µM), for the others: at the highest dose activation (PINK1 increase), hits mostly activators; 0.2% of 410,000 active; AID 624263; active means well fitted activation curve with a large enough effect; inconclusive means small, poorly fitted or top-dose-only effect; cell line not stated here; further: % of control where 0% means no effect; nearly all actives have a fitted effect of over 65% in size
#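 Readout is PINK1 immunofluorescence, quantified alongside mitochondrial, cell and nuclear markers by laser-scanning microplate cytometry. Cells from a stable line were exposed to compound titrations (5 concentrations) for 24 hours, with CCCP controls.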
# VP16 counter = counter-screen for ROR gamma inhibitors: Gal4-VP16 reporter. Drosophila S2 Gal4-VP16 UAS-luciferase, luminescence, 20 h. 3.5% of 310,000 active. Potency, µM (highest dose often 53.6 µM), inactives show top-dose activity, negative = inhibition, actives largely listed as inhibitors;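 further: Gal4-VP16 expression switched on by copper sulfate through the metallothionein promoter; on the % scale 0 is the no-effect control and ±100 the full control effect; nearly all actives have a fitted effect of over 50% in size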
# RORg inh = inhibitors of mouse ROR gamma transcriptional activity | P51450 | Drosophila S2 Gal4-RORgamma UAS-luciferase reporter, 20 h | Potency, µM (series often up to 53.6 µM), for inactives: top-dose activity change, negative = inhibition, hits mostly inhibitors | 5.4% of 310,000 active | AID 2551; further: on the % scale 0 is the no-effect control and ±100 the full control effect; nearly all actives have a fitted effect of over 60% in size
# Target sequence (P51450 whole entry, looked up, the tested form may be a part): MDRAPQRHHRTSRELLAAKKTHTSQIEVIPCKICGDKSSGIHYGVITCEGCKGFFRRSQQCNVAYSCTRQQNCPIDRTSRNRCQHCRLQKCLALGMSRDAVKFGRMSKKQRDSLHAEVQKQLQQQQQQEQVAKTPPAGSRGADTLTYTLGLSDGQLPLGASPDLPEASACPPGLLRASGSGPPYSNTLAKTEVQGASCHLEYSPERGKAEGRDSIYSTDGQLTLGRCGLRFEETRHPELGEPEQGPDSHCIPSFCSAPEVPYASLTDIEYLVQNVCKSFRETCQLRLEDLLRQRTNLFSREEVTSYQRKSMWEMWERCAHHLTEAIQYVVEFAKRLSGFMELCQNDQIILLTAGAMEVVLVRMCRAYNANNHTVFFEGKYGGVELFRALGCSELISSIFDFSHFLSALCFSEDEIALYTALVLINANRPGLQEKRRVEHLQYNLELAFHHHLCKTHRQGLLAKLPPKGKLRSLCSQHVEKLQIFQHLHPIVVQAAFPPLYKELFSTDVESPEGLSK
#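 Compounds are pin-transferred onto Drosophila Schneider cells expressing a copper-inducible Gal4–ROR gamma transactivation domain fusion. After 1 hr, copper sulfate is added to 700 uM final; luciferase is read 20 hr later.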
# ClpP mod = qHTS Assay for Activators of ClpP | ATP-dependent Clp protease proteolytic subunit (Bacillus subtilis (strain 168)), P80244 | 1.9% of 340,000 active | Potency, µM (highest dose often 57.5 µM), for inactives: at the highest dose activity change, negative = active | purified B. subtilis ClpP, FRET peptide cleavage, 20 min | AID 651965, 2013; active means well fitted falling curve with a large enough effect; inconclusive means small, poorly fitted or top-dose-only effect; inactive means no such curve, though single readings can be large or run the other way; further: the source files actives as falling curves though it sought activators and does not explain the sign; nearly all actives have a fitted effect of over 65% in size
# Target sequence (P80244 whole entry, looked up): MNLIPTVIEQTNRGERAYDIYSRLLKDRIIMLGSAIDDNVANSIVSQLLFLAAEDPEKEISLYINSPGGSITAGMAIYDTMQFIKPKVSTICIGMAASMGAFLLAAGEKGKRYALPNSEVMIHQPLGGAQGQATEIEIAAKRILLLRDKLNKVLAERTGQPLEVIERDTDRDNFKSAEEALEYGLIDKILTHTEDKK
#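 Purified B. subtilis ClpP, 10 microg/mL final in Tris/HCl pH8 with KCl, BSA, glycerol and Tween-20, cleaved an Abz/nitrotyrosine-quenched decapeptide. Fluorescence (ex 320, em 430) was read at 0 and 20 min at room temperature. Delta was normalized to 5.8 microM ADEP and DMSO/no-enzyme controls.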
# Epigenetic derep = epigenetic control regulation, reporter derepression; 0.2% of 280,000 active; AID 1865; murine LDR cells, GFP reporter derepression, 30 h; Potency, µM (doses to about 53.9 µM), without a hit: at the highest dose GFP activation, actives largely listed as activators; further: % of control where 0% means no effect; nearly all actives have a fitted effect of over 60% in size
#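 In this reporter-derepression format, murine cells bearing a silenced integrated CMV-GFP locus incubate with test compound (30 h, 37 C), then are washed and imaged; fluorescent objects of 20–120 um count as induced cells.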
# An asterisk follows results filed as active; u = inconclusive; x = not tested or not shown; [ ] = remark or other dose. Unless noted, the call rests on the fitted dose curve; in most records, active means well fitted curve in the direction sought with a large enough effect; inconclusive means small, poorly fitted or top-dose-only effect, or another doubt; inactive means no such curve, though single readings can be large; an effect the other way counts as inactive or inconclusive. Potency means the concentration at half of the fitted maximal effect.
SMILES,Sfp PPTase inh,PINK1 expr mod,VP16 counter,RORg inh,ClpP mod,Epigenetic derep
CCN1C(=NCc2cccc(Cl)c2)N[C@@H](c2cccc(C(F)(F)F)c2)C(C(=O)OC)=C1C,x,0%,x,x,-3%,x
COc1cc(SC)ccc1C(=O)Nc1ccc2c(c1)OCCO2,-8%,-7%[38.3 µM],u,11µM*,-1%,-1%
CSc1nsc(SCC(=O)Nc2ccc(C(N)=O)cc2)n1,-2%,-3%,u,3.2µM*,x,x
CS(=O)(=O)Nc1ccccc1C(=O)NCc1ccco1,2%,-1%,3%,-3%,28µM*,-2%
Cc1ccc(C(=O)Nc2nc(-c3ccccn3)cs2)o1,-8%,1%,u,13µM*,1%,0%
COc1ccc2nc(SCC(O)c3cccc(Br)c3)[nH]c2c1 (stereo unspecified),x,1%,x,x,-2%,-1%
C/C(=N\NC(=O)C12CCC(C)(C(=O)O1)C2(C)C)c1ccccc1O (stereo unspecified),-8%,1%,1.3µM*,0.71µM*,-1%,1%
COc1cccc(CCNc2ncnc3sc(C(=O)N4CCOCC4)c(C)c23)c1,x,-1%,x,x,x,x
C=CCNC(=S)NCc1ccccc1,u,1%,-12%,16%,0%,7%
Cc1cccc(-n2c(C)cc(/C=N/n3cnnc3)c2C)c1,-12%,-2%,20µM*,u,-2%,-2%
Oc1c(C=NCc2ccc(F)cc2)[nH]c2ccc(Br)c(Cl)c12,-17%,x,-2%,-33%,x,-1%
CCOc1ccc(NC(=O)Nc2c[nH]c(=O)[nH]c2=O)cc1,x,3%,x,x,-1%,-2%
c1ccc(-c2nc(NCc3ccco3)c3ccccc3n2)nc1,1%,1%,2.8µM*,1.3µM*,-2%,0%
Cc1ccccc1Nc1nc2ccccc2n1C(C)C,13%,1%,-4%,10µM*,1%,1%
COc1cccc(NC(=O)CSc2ncnc3c2oc2ccccc23)c1,71µM*,10%,-3%,9%,-7%,-1%
O=C(c1ccccc1)N1CCCC(c2ccc(Cl)cc2)=N1,79µM*,x,u,u,0%,0%
COc1ccc(NC(=O)Cc2nnc(SCC(=O)Nc3cc(C)ccc3OC)n2C)cc1,18%,1%,-12%,21%,25µM*,-3%
CC1=CC2=NC(=O)/C(=C\c3cccn3CCOc3cccc(C)c3)C(=N)N2O1,u,1%,u,16µM*,-2%,0%
CCOC(=O)c1sc2ncn(CC(=O)Nc3ccc(OC)c(Cl)c3)c(=O)c2c1C,x,2%,x,x,4%,0%
Cc1ccc(Cc2cnc(NC(=O)/C(C#N)=C/c3ccc(-c4ccc([N+](=O)[O-])cc4)o3)s2)cc1,1%,16%,0%,2.2µM*,-3%,0%
CCSc1nc(-c2cccc(Cl)c2)nc2c1Cc1c(CO)cnc(C)c1O2,x,0%,x,x,0%,-1%
COCCCNC(=S)N1CCN(Cc2ccc3c(c2)OCO3)CC1,-12%,1%,2%,-12%,0%,-1%
CCc1ccc(NC(=O)CSc2nc(=O)n(CCCN3CCOCC3)c3c2CCCC3)cc1,x,-1%,x,x,-3%,x
Cc1cccc(N2C(=O)c3cccc4c(N)ccc(c34)C2=O)c1,3%,2%,-19%,0%,x,x
Cn1c(Cn2c3ccccc3c3ccccc32)n[nH]c1=S,12%,2%,13µM*,3.5µM*,0%,-1%
SMILES,Sfp PPTase inh,PINK1 expr mod,VP16 counter,RORg inh,ClpP mod,Epigenetic derep
Cc1ccc(NC(=S)Nc2cccc3ccccc23)cc1,-27%,0%,5.6µM*,2µM*,3%,x
COc1cc(CNCc2ccccn2)ccc1OCc1ccc(Cl)c(Cl)c1,-9%,2%,4%,u,-2%,0%
CCCC(=O)Nc1cc(C(=O)NCc2ccccc2)ccc1S(=O)(=O)c1ccc(Cl)cc1,x,1%,x,x,-22%,-1%
CCOc1ccc(/C=N/NC(=O)C(O)c2ccccc2)c(O)c1 (stereo unspecified),5%,-1%,2µM*,0.79µM*,x,x
Nc1nc(CSc2nc3ccccc3s2)nc(N2CCCCC2)n1,4%,8%,13µM*,6.3µM*,1%,0%
COC(=O)C1CCCCN1Cc1ccc2c(c1)CN(Cc1cnn(-c3ccccc3)c1)CCO2 (stereo unspecified),x,0%,x,x,x,x
COC(=O)c1ccc(NC(=S)NNC(=O)c2ccccc2)cc1,u,0%,-4%,-23%,x,-3%
CCOc1ccccc1N1CN(C2CCCCC2)CNC1=S,2%,1%,14µM*,3.2µM*,x,0%
CC(=O)c1ccc(N2CCN(C(=O)C3CCN(S(=O)(=O)c4ccc(F)cc4)CC3)CC2)cc1,x,0%,x,x,-16%,x
CCOC(=O)C1=C(C)Nc2nc3ccccc3n2C1c1ccccc1 (stereo unspecified),10%,u,5%,-21%,35µM*,0%
COc1ccccc1NC(=O)Cc1csc(NC(=S)Nc2ccc(C)cc2)n1,u,-7%[38.3 µM],2.8µM*,0.89µM*,-5%,1%
Nc1ccc(-c2nc3c(Cl)cc(N)cc3[nH]2)cc1,10%,3%,-7%,-14%,u,1%
COc1ccc(-c2noc(-c3ccccc3F)n2)cc1,-9%,2%,u,u,-8%,1%
O=C1C(Cl)=C(N2CCCCC2)C(=O)C(Cl)=C1c1cnc(N2CCCCC2)s1,18µM*,1%,u,u,1%,4%
CCOC(=O)C1=C(C)NC(=S)NC1c1ccc(-c2ccc(Cl)cc2)o1 (stereo unspecified),14µM*,4%,6.3µM*,2.5µM*,-8%,1%
Clc1ccc(C2=NNC(=NCc3ccc4c(c3)OCO4)SC2)cc1,-17%,13%,u,u,-2%,-1%
Cc1[nH]n(C(N)=S)c(=O)c1N=Nc1ccc([N+](=O)[O-])cc1Cl,6%,1%,3.5µM*,0.71µM*,x,x
CCCCCN(CCCCC)C(=O)[C@H](CCC(=O)O)NC(=O)[C@H](Cc1ccc(OP(=O)(O)O)cc1)NC(C)=O,u,x,-1%,12%,x,x
O=C(Nc1ncnc2sc3c(c12)CCC3)c1ccco1,10%,x,-7%,-19%,-7%,-1%
COc1ccc(/C(C)=N/Nc2nc(C)cc(-c3ccccc3)n2)cc1,x,4%,x,x,0%,x
